Source: the supplement of paper PMC10849652
Of roughly 8,800 targets only a part is listed; those with a hit were picked by preference. About 0.5% of all pairs of compound and target were hits. A number with no mark means an inactive call.

Legend:
Experiment in all cases: log2 fold change, soluble protein after heating vs DMSO (PISA); higher = thermal stabilisation; K562 lysate, 10 uM; active = over 0.2 and 3.5 SD of the protein, either way, in both replicates (recomputed)
[1] = compound: CN1CC[C@H](c2c(O)cc(O)c3c(=O)cc(-c4ccccc4Cl)oc23)[C@H](O)C1 [alvocidib]
Summary of the method: (§1)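 Soluble protein was defined as the supernatant remaining after 21,000xg for 90 min, following pooling of heated aliquots and adjustment to 0.5% NP-40 at 4°C. Before that, crude K562 extract at 1 mg/mL protein in PBS pH 7.4 with 1 mM MgCl2 was treated with 10 μM compound for 30 min and heated for 3 min across 48°C-58°C. Quantification used TMTpro 16plex LC-MS/MS with channel sums equalised, and values are log-two fold changes in thermal stability relative to solvent controls from duplicates.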

[2] = compound: CN1CCc2c(c3ccccc3n2Cc2ccc(C(=O)NO)cc2)C1 [Tubastatin A]
Summary of the method: as §1

[3] = compound: CNC(=O)C1=CC=CC=C1NC2=NC(=NC=C2Cl)NC3=C(C=C(C=C3)N4CCOCC4)OC
Summary of the method: as §1

[4] = compound: CNC(=O)c1ccc(Nc2ncc(C(F)(F)F)c(NCc3nccnc3N(C)S(C)(=O)=O)n2)cc1 [defactinib]
Summary of the method: as §1

[5] = compound: CNc1nc(-c2ccc3c(N)n[nH]c3c2)cc(N2C[C@@H](C(=O)NC3CCCCC3)CC[C@H]2C)n1
Summary of the method: as §1

[6] = compound: COC(=O)N[C@@H](C)CNc1nccc(-c2cn(C(C)C)nc2-c2cc(Cl)cc(NS(C)(=O)=O)c2F)n1 [encorafenib]
Summary of the method: as §1

[7] = compound: COC(=O)[C@H](CCSC)NC(=O)C1=C(C=C(C=C1)NC[C@H](CS)N)C2=CC=CC=C2
Summary of the method: as §1

[8] = compound: COc1cc(Nc2ncc3c(n2)-c2ccc(Cl)cc2C(c2c(F)cccc2OC)=NC3)ccc1C(=O)O [alisertib]
Summary of the method: as §1

[9] = compound: COc1cc2nc(-c3cc(F)ccc3O)nc(N[C@@H]3CNC[C@H]3C(C)(C)O)c2cc1OC
Summary of the method: as §1

[10] = compound: COc1cc2ncnc(Nc3ccc(F)c(Cl)c3)c2cc1OCCCN1CCOCC1 [gefitinib]
Summary of the method: as §1

Sequence of UniProt Q99708 (Q99708 whole entry, looked up): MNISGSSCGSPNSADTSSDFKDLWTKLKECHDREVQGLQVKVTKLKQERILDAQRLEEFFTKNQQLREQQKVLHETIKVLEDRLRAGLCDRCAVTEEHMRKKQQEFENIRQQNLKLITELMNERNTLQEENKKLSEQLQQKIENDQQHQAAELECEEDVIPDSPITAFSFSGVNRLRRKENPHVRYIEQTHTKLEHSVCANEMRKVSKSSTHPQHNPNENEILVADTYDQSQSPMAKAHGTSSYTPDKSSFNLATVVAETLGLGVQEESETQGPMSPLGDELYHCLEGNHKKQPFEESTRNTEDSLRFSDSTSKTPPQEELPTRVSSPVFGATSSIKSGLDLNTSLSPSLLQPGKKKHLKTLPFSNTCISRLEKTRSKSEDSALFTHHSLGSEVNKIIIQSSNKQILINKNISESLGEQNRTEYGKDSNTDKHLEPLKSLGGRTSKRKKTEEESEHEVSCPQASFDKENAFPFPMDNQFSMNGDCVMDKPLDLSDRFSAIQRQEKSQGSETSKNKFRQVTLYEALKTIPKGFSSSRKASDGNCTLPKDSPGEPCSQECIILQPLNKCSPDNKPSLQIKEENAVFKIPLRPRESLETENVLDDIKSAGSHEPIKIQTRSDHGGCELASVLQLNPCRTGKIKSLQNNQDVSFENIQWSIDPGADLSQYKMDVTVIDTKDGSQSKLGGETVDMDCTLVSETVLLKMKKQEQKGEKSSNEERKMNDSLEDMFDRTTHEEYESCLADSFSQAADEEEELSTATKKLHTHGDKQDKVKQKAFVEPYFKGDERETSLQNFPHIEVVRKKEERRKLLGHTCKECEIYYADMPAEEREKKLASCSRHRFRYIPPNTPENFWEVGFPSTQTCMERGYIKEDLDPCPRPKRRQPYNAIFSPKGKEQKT
Sequence of UniProt O00767 (O00767 whole entry, looked up): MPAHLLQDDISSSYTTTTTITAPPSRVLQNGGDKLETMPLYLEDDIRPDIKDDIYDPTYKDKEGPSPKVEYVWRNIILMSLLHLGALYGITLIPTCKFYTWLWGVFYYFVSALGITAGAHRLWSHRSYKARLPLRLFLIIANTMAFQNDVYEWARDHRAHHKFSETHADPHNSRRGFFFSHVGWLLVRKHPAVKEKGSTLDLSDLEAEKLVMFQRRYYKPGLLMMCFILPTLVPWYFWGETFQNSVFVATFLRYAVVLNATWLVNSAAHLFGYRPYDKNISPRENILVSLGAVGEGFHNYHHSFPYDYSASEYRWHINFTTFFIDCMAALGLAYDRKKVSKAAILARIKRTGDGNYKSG
Sequence of UniProt Q86X10 (Q86X10 whole entry, looked up): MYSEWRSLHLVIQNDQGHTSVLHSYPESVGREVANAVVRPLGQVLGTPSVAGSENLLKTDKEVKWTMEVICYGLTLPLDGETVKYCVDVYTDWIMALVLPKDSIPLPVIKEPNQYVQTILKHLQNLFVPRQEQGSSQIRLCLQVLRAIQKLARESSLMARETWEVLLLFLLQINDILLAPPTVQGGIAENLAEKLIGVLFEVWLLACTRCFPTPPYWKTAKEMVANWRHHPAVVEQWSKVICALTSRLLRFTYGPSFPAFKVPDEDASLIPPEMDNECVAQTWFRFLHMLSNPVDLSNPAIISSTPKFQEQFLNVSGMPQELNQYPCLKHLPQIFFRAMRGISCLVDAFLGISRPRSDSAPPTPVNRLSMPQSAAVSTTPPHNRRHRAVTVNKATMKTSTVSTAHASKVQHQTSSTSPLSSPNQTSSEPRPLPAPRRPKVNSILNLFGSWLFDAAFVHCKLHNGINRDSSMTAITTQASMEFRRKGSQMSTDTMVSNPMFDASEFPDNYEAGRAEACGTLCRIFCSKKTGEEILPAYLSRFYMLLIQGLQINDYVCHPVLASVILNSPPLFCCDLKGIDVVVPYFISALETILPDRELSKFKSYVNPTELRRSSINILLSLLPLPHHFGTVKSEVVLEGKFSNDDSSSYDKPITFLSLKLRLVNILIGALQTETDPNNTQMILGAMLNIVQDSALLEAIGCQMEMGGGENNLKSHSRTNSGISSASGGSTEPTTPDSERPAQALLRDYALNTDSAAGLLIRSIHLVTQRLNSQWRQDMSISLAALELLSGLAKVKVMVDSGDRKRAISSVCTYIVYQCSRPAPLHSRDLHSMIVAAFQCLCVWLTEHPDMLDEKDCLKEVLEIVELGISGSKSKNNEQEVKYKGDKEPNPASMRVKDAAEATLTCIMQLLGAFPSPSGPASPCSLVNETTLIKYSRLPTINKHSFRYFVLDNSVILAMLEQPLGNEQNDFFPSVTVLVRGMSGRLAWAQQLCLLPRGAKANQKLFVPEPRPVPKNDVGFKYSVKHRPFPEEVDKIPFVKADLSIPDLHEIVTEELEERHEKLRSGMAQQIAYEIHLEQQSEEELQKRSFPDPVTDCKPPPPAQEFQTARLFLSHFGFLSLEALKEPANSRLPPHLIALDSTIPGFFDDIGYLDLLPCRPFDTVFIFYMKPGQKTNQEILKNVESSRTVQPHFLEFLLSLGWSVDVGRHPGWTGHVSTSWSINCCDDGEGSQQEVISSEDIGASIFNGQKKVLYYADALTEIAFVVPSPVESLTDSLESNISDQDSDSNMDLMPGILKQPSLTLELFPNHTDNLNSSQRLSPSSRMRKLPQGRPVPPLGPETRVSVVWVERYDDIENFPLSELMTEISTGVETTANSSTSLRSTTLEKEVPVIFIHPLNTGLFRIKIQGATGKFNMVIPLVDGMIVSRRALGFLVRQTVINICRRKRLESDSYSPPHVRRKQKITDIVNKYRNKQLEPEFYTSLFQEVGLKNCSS
Sequence of UniProt Q96HR9 (Q96HR9 whole entry, looked up): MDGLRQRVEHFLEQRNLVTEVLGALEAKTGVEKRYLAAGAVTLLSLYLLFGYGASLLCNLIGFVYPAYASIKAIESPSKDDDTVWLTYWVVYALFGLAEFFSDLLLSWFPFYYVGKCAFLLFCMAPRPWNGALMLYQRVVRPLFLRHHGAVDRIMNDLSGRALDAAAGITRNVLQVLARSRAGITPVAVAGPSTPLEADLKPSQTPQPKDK
Sequence of UniProt Q13546 (Q13546 whole entry, looked up): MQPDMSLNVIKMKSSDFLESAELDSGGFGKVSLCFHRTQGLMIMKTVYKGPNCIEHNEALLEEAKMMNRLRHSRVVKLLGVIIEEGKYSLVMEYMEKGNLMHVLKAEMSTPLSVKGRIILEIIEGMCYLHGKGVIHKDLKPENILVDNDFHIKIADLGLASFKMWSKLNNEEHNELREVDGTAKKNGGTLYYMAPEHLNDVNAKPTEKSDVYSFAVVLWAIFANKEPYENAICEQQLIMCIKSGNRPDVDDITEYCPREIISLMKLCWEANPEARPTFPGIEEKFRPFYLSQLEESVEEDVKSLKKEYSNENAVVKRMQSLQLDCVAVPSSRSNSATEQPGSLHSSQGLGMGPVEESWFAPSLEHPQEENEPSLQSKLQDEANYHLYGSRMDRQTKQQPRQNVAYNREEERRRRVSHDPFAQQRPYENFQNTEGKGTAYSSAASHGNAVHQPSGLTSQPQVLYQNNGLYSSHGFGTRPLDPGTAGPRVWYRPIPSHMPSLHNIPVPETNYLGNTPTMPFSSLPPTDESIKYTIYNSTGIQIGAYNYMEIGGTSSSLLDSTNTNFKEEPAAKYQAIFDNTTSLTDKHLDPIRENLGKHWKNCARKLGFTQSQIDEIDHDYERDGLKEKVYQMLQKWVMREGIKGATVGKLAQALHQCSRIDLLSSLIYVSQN
Sequence of UniProt Q9BWF3 (Q9BWF3 whole entry, looked up): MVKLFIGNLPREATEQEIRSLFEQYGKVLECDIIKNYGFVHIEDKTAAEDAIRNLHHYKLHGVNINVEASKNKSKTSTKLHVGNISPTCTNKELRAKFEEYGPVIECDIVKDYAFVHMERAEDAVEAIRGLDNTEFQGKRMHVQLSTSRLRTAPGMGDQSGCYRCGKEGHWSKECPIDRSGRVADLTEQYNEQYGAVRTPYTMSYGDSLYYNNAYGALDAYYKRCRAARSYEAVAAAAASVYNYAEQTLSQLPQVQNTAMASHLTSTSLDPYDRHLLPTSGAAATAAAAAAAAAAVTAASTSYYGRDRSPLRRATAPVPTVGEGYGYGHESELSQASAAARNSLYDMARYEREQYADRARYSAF
Sequence of UniProt Q8IYW5 (Q8IYW5 whole entry, looked up): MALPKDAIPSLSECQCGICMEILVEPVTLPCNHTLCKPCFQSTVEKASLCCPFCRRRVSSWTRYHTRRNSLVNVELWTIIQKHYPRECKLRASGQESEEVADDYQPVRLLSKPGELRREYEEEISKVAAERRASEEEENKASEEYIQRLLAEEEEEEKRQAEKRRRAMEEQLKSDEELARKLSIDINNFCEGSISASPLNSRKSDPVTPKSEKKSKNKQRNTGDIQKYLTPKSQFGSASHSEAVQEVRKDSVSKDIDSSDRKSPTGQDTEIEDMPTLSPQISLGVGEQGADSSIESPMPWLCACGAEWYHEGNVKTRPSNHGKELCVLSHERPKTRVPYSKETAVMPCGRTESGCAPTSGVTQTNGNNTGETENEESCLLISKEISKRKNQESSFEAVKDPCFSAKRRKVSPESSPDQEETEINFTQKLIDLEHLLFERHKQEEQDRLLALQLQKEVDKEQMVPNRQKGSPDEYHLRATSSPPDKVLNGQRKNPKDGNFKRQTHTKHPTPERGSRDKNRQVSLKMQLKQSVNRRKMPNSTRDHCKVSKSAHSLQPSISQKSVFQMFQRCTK
Sequence of UniProt Q15404 (Q15404 whole entry, looked up): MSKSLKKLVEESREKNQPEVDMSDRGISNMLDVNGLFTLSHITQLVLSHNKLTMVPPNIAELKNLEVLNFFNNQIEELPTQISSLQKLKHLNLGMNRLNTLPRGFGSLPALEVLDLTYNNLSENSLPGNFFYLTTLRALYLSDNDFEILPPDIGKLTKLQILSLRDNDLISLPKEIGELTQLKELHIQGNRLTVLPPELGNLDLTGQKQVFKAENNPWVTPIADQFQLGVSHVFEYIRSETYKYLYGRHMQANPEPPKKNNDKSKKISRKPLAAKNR

Target | log2 fold change [1] | log2 fold change [2] | log2 fold change [3] | log2 fold change [4] | log2 fold change [5] | log2 fold change [6] | log2 fold change [7] | log2 fold change [8] | log2 fold change [9] | log2 fold change [10]
RIPK1 (UniProt Q13546) | 0.001 | -0.108 | 0.044 | 0.065 | 0.035 | -0.017 | 0.025 | -0.025 | -0.016 | 0.042
REEP6 (UniProt Q96HR9) | -0.089 | 0.045 | 0.02 | 0.056 | -0.013 | 0.076 | -0.025 | 0.032 | -0.036 | -0.175
RECQL5 (UniProt O94762) | 0.057 | -0.053 | -0.071 | 0.068 | 0.074 | 0.225 | 0.016 | -0.003 | 0.09 | 0.03
RALGAPB (UniProt Q86X10) | 0.02 | -0.056 | -0.069 | 0.026 | 0.012 | 0.044 | 0.015 | 0 | 0.032 | -0.007
RPS26P11 (UniProt Q5JNZ5) | -0.216 | 0.038 | -0.064 | 0.011 | 0.02 | 0.007 | 0.006 | -0.006 | -0.032 | -0.056
RSU1 (UniProt Q15404) | 0.12 | 0.057 | -0.021 | -0.042 | -0.008 | -0.035 | -0.035 | -0.005 | 0.015 | 0.023
RBM4 (UniProt Q9BWF3) | 0.16 | -0.168 | 0.013 | -0.011 | -0.088 | 0.089 | -0.066 | 0.037 | 0.006 | -0.004
RBMX (UniProt P38159) | -0.003 | -0.03 | -0.042 | 0.023 | -0.022 | 0.021 | -0.068 | 0.002 | 0.013 | 0.023
SCD (UniProt O00767) | -0.138 | -0.015 | -0.014 | -0.02 | -0.091 | -0.097 | 0.076 | 0.006 | 0.004 | 0.011
REXO4 (UniProt Q9GZR2) | 0.089 | -0.108 | 0.026 | 0.013 | 0.032 | -0.007 | 0.08 | -0.008 | 0.024 | -0.029
RAB3IL1 (UniProt Q8TBN0) | 0.027 | -0.021 | 0.022 | 0.007 | 0.009 | -0.006 | -0.031 | -0.013 | 0.039 | 0.014
REEP5 (UniProt Q00765) | -0.054 | -0.004 | -0.056 | 0.04 | 0.035 | 0.001 | 0.263 (active) | -0.009 | 0.001 | -0.092
SAR1B (UniProt Q9Y6B6) | 0.032 | 0.176 | 0.199 | 0.05 | 0.147 | 0.203 | 0.052 | 0.128 | 0.145 | 0.015
RNF168 (UniProt Q8IYW5) | 0.037 | -0.03 | 0.068 | -0.026 | -0.03 | -0.046 | -0.102 | -0.078 | -0.043 | 0.079
R3HCC1 (UniProt Q9Y3T6) | -0.019 | 0.023 | 0.048 | 0.055 | -0.018 | -0.004 | -0.04 | -0.002 | 0.003 | 0.008
RBM8A (UniProt Q9Y5S9) | 0.086 | 0.024 | -0.024 | 0.017 | -0.256 | 0.002 | -0.069 | 0 | -0.062 | -0.024
REL isoform 2 (UniProt Q04864) | 0.061 | -0.126 | 0.003 | 0.023 | -0.056 | 0.012 | 0.029 | -0.003 | -0.019 | 0.029
RELN (UniProt P78509) | 0.026 | -0.051 | -0.025 | 0.055 | -0.016 | -0.009 | -0.092 | -0.014 | 0.141 | 0.089
RDH14 (UniProt Q9HBH5) | -0.001 | -0.033 | 0.088 | -0.044 | -0.123 | -0.028 | -0.199 | 0.07 | -0.043 | -0.07
RBBP8 isoform 2 (UniProt Q99708) | 0.013 | 0.07 | 0.061 | -0.023 | 0.108 | -0.039 | -0.074 | -0.008 | 0.009 | -0.014
RABGGTB (UniProt P53611) | -0.015 | -0.043 | -0.025 | 0.031 | -0.021 | 0.044 | 0.065 | 0.005 | 0.002 | -0.002
RPS6KB1 (UniProt P23443) | -0.021 | -0.184 | 0.115 | 0.094 | -0.013 | -0.039 | 0.218 | -0.02 | 0.166 | 0.062
RPS18 (UniProt P62269) | -0.057 | 0.04 | -0.021 | 0.016 | 0.025 | -0.022 | 0.054 | 0.013 | 0.001 | -0.032
RIC1 (UniProt Q4ADV7) | 0.014 | -0.051 | 0.029 | -0.12 | 0.02 | 0.037 | -0.13 | 0.017 | -0.073 | 0.024
RAP1GAP isoform 4 (UniProt P47736) | 0.01 | -0.138 | 0.06 | 0.012 | -0.027 | 0.022 | 0.01 | 0.024 | 0.008 | 0.026
RPL31 (UniProt P62899) | -0.013 | 0.032 | -0.042 | -0.024 | 0.044 | -0.016 | 0.035 | 0.033 | -0.015 | -0.035
RNASEH2B (UniProt Q5TBB1) | 0.05 | -0.046 | -0.003 | 0.092 | -0.021 | 0.035 | 0.338 (active) | -0.031 | -0.038 | -0.031
RINT1 (UniProt Q6NUQ1) | 0.041 | -0.083 | 0.011 | 0.047 | -0.072 | 0.01 | -0.017 | -0.086 | 0.065 | 0.035
RANBP6 (UniProt O60518) | -0.033 | -0.07 | 0.008 | 0.047 | 0.014 | -0.027 | 0.057 | 0.063 | 0.046 | 0.008
RASA3 (UniProt Q14644) | -0.089 | -0.246 | 0 | 0.052 | -0.118 | -0.005 | 0.082 | -0.006 | 0.032 | -0.043
